PubChem BioAssay AID1159580 (chemical genetic matrix, 2015)
The whole screen tested about 5,500 compounds, of which about 2,000 (36%) were called active. About 18% were inconclusive and are not listed. Cut-off read from the data, not from the text of the source: active = normalized growth mostly below about 0.91 (no sharp cut-off); inconclusive = no clear call, values can overlap the other calls; inactive = mostly above about 0.92. Some of the results follow.

Test: chemical genetic growth profiling, strain panel (AID 1159580);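 note: tested at 20 µM; growth read once vehicle control cultures reached saturation at 30 °C; 1 = growth at the plate median or of vehicle wells; lower values mean less growth of the strain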
Settings: growth OD

Measured: normalized growth

NC(=NCCC[C@H](N)C(=O)O)NC(CCC(=O)O)C(=O)O (stereo partly drawn)
inactive: S. cerevisiae deletion strains, locus YAL021C, strain ccr4, active compounds read low 1 | S. cerevisiae deletion strains, locus YAL026C, strain drs2, active compounds read low 1 | S. cerevisiae deletion strains, locus YAL030W, strain snc1, active compounds read low 1 | S. cerevisiae deletion strains, locus YBL061C, strain skt5, active compounds read low 1.01 | S. cerevisiae deletion strains, locus YBR009C, strain hhf1, active compounds read low 1 | S. cerevisiae deletion strains, locus YBR021W, strain FUR4, active compounds read low 1.02 | S. cerevisiae deletion strains, locus YBR023C, strain chs3, active compounds read low 1.01 | S. cerevisiae deletion strains, locus YBR171W, strain sec66, active compounds read low 1.02 | S. cerevisiae deletion strains, locus YBR229C, strain ROT2, active compounds read low 1.01 | S. cerevisiae deletion strains, locus YBR231C, strain swc5, active compounds read low 1.01 | S. cerevisiae deletion strains, locus YBR279W, strain paf1, active compounds read low 0.998 | S. cerevisiae deletion strains, locus YCL011C, strain gbp2, active compounds read low 1.01 | S. cerevisiae deletion strains, locus YCL016C, strain dcc1, active compounds read low 1.01 | S. cerevisiae deletion strains, locus YCL029C, strain bik1, active compounds read low 1.03 | S. cerevisiae deletion strains, locus YCL061C, strain MRC1, active compounds read low 0.998 | S. cerevisiae deletion strains, locus YCL069W, strain vba3, active compounds read low 1.01 | S. cerevisiae deletion strains, locus YCR088W, strain abp1, active compounds read low 1.01 | S. cerevisiae deletion strains, locus YDL005C, strain med2, active compounds read low 1.01 | S. cerevisiae deletion strains, locus YDL035C, strain GPR1, active compounds read low 1.02 | S. cerevisiae deletion strains, locus YDL040C, strain nat1, active compounds read low 1.01 | S. cerevisiae deletion strains, locus YDL074C, strain BRE1, active compounds read low 1.05 | S. cerevisiae deletion strains, locus YDL101C, strain DUN1, active compounds read low 1.01 | S. cerevisiae deletion strains, locus YDL185W, strain tfp1, active compounds read low 1.01 | S. cerevisiae deletion strains, locus YDL192W, strain arf1, active compounds read low 1.02 | S. cerevisiae deletion strains, locus YDR001C, strain nth1, active compounds read low 1.01 | S. cerevisiae deletion strains, locus YDR069C, strain doa4, active compounds read low 1.01 | S. cerevisiae deletion strains, locus YDR101C, strain arx1, active compounds read low 1.04 | S. cerevisiae deletion strains, locus YDR137W, strain rgp1, active compounds read low 0.992 | S. cerevisiae deletion strains, locus YDR159W, strain sac3, active compounds read low 1.01 | S. cerevisiae deletion strains, locus YDR162C, strain NBP2, active compounds read low 0.977 | S. cerevisiae deletion strains, locus YDR195W, strain ref2 0.974 | S. cerevisiae deletion strains, locus YDR297W, strain sur2, active compounds read low 1.01 | S. cerevisiae deletion strains, locus YDR318W, strain mcm21, active compounds read low 1 | S. cerevisiae deletion strains, locus YDR334W, strain swr1, active compounds read low 1.01 | S. cerevisiae deletion strains, locus YDR335W, strain msn5, active compounds read low 0.995 | S. cerevisiae deletion strains, locus YDR388W, active compounds read low 1.02 | S. cerevisiae deletion strains, locus YDR392W, strain spt3, active compounds read low 1.02 | S. cerevisiae deletion strains, locus YDR502C, strain sam2, active compounds read low 1.01 | S. cerevisiae deletion strains, locus YEL003W, strain gim4, active compounds read low 1 | S. cerevisiae deletion strains, locus YEL037C, strain rad23, active compounds read low 1 | S. cerevisiae deletion strains, locus YEL061C, strain CIN8 (second series), active compounds read low 1 | S. cerevisiae deletion strains, locus YEL061C, strain CIN8, active compounds read low 1.01 | S. cerevisiae deletion strains, locus YER015W, strain faa2, active compounds read low 1.01 | S. cerevisiae deletion strains, locus YER016W, strain bim1, active compounds read low 1 | S. cerevisiae deletion strains, locus YER110C, active compounds read low 1.01 | S. cerevisiae deletion strains, locus YER111C, strain swi4, active compounds read low 0.996 | S. cerevisiae deletion strains, locus YER155C, strain BEM2 (second series), active compounds read low 1.02 | S. cerevisiae deletion strains, locus YER155C, strain BEM2, active compounds read low 1.01 | S. cerevisiae deletion strains, locus YER167W, strain BCK2, active compounds read low 1.02 | S. cerevisiae deletion strains, locus YFR010W, strain ubp6, active compounds read low 1.01 | S. cerevisiae deletion strains, locus YGL078C, strain dbp3, active compounds read low 1.02 | S. cerevisiae deletion strains, locus YGL086W, strain mad1, active compounds read low 1.04 | S. cerevisiae deletion strains, locus YGL167C, strain pmr1, active compounds read low 1.01 | S. cerevisiae deletion strains, locus YGL173C, strain kem1, active compounds read low 1.01 | S. cerevisiae deletion strains, locus YGL227W, strain vid30, active compounds read low 1.01 | S. cerevisiae deletion strains, locus YGL240W, strain doc1, active compounds read low 1.02 | S. cerevisiae deletion strains, locus YGL248W, strain PDE1, active compounds read low 0.999 | S. cerevisiae deletion strains, locus YGL253W, strain hxk2, active compounds read low 1.01 | S. cerevisiae deletion strains, locus YGR078C, strain PAC10, active compounds read low 1.01 | S. cerevisiae deletion strains, locus YGR135W, strain pre9, active compounds read low 1.04 | S. cerevisiae deletion strains, locus YGR252W, strain gcn5, active compounds read low 0.991 | S. cerevisiae deletion strains, locus YHR013C, strain ard1, active compounds read low 1.03 | S. cerevisiae deletion strains, locus YHR027C, strain rpn1, active compounds read low 1.02 | S. cerevisiae deletion strains, locus YHR030C, strain SLT2, active compounds read low 1.01 | S. cerevisiae deletion strains, locus YHR079C, strain IRE1 (second series), active compounds read low 1 | S. cerevisiae deletion strains, locus YHR094C, strain hxt1, active compounds read low 1.01 | S. cerevisiae deletion strains, locus YHR129C, strain ARP1, active compounds read low 1.01 | S. cerevisiae deletion strains, locus YHR142W, strain chs7, active compounds read low 1.02 | S. cerevisiae deletion strains, locus YHR200W, strain rpn10, active compounds read low 1 | S. cerevisiae deletion strains, locus YIL066C, strain RNR3, active compounds read low 1.01 | S. cerevisiae deletion strains, locus YIL073C, strain SPO22, active compounds read low 1.06 | S. cerevisiae deletion strains, locus YIL125W, strain kgd1, active compounds read low 1.02 | S. cerevisiae deletion strains, locus YIR030C, strain dcg1, active compounds read low 1.01 | S. cerevisiae deletion strains, locus YJL092W, strain hpr5, active compounds read low 1.01 | S. cerevisiae deletion strains, locus YJL095W, strain BCK1 (second series), active compounds read low 1.01 | S. cerevisiae deletion strains, locus YJL095W, strain BCK1, active compounds read low 1.01 | S. cerevisiae deletion strains, locus YJL115W, strain asf1, active compounds read low 1 | S. cerevisiae deletion strains, locus YJL129C, strain trk1, active compounds read low 1.01 | S. cerevisiae deletion strains, locus YJL134W, strain LCB3, active compounds read low 1.01 | S. cerevisiae deletion strains, locus YJL154C, strain vps35, active compounds read low 1.01 | S. cerevisiae deletion strains, locus YJL164C, strain tpk1, active compounds read low 1.01 | S. cerevisiae deletion strains, locus YJL166W, strain qcr8, active compounds read low 1.01 | S. cerevisiae deletion strains, locus YJL168C, strain set2, active compounds read low 1.04 | S. cerevisiae deletion strains, locus YJL187C, strain SWE1 (second series), active compounds read low 1 | S. cerevisiae deletion strains, locus YJL187C, strain SWE1, active compounds read low 1 | S. cerevisiae deletion strains, locus YJR043C, strain POL32, active compounds read low 1 | S. cerevisiae deletion strains, locus YKL009W, strain mrt4, active compounds read low 1.03 | S. cerevisiae deletion strains, locus YKL068W, active compounds read low 1 | S. cerevisiae deletion strains, locus YKL085W, strain MDH1 (second series), active compounds read low 1.01 | S. cerevisiae deletion strains, locus YKL085W, strain MDH1, active compounds read low 1.01 | S. cerevisiae deletion strains, locus YKL160W, strain elf1, active compounds read low 1.02 | S. cerevisiae deletion strains, locus YKL190W, strain CNB1, active compounds read low 1.01 | S. cerevisiae deletion strains, locus YKR001C, strain vps1, active compounds read low 1.06 | S. cerevisiae deletion strains, locus YKR026C, strain gcn3, active compounds read low 1.01 | S. cerevisiae deletion strains, locus YKR091W, strain srl3, active compounds read low 1.01 | S. cerevisiae deletion strains, locus YLL001W, strain dnm1, active compounds read low 1.01 | S. cerevisiae deletion strains, locus YLL026W, active compounds read low 1.01 | S. cerevisiae deletion strains, locus YLL041C, strain sdh2, active compounds read low 1.01 | S. cerevisiae deletion strains, locus YLR027C, strain aat2, active compounds read low 0.998 | S. cerevisiae deletion strains, locus YLR039C, strain RIC1, active compounds read low 1 | S. cerevisiae deletion strains, locus YLR058C, strain SHM2, active compounds read low 1.01 | S. cerevisiae deletion strains, locus YLR102C, strain apc9, active compounds read low 1.02 | S. cerevisiae deletion strains, locus YLR221C, strain rsa3, active compounds read low 1.02 | S. cerevisiae deletion strains, locus YLR258W, strain gsy2, active compounds read low 1.01 | S. cerevisiae deletion strains, locus YLR262C, strain YPT6 (second series), active compounds read low 0.996 | S. cerevisiae deletion strains, locus YLR262C, strain YPT6, active compounds read low 1.02 | S. cerevisiae deletion strains, locus YLR268W, strain sec22, active compounds read low 1.04 | S. cerevisiae deletion strains, locus YLR320W, strain mms22, active compounds read low 1.02 | S. cerevisiae deletion strains, locus YLR330W, strain CHS5, active compounds read low 1.01 | S. cerevisiae deletion strains, locus YLR342W, strain FKS1 (second series), active compounds read low 1.06 | S. cerevisiae deletion strains, locus YLR342W, strain FKS1, active compounds read low 1.01 | S. cerevisiae deletion strains, locus YLR357W, strain rsc2, active compounds read low 1.03 | S. cerevisiae deletion strains, locus YLR370C, strain arc18, active compounds read low 1.01 | S. cerevisiae deletion strains, locus YLR371W, strain rom2, active compounds read low 1.02 | S. cerevisiae deletion strains, locus YLR384C, strain iki3, active compounds read low 0.996 | S. cerevisiae deletion strains, locus YLR418C, strain cdc73, active compounds read low 1.01 | S. cerevisiae deletion strains, locus YML016C, strain PPZ1, active compounds read low 1 | S. cerevisiae deletion strains, locus YML032C, strain rad52, active compounds read low 1.02 | S. cerevisiae deletion strains, locus YML120C, strain ndi1, active compounds read low 1 | S. cerevisiae deletion strains, locus YML124C, strain tub3, active compounds read low 1.01 | S. cerevisiae deletion strains, locus YMR058W, strain fet3, active compounds read low 1.01 | S. cerevisiae deletion strains, locus YMR078C, strain ctf18, active compounds read low 1.01 | S. cerevisiae deletion strains, locus YMR125W, strain sto1, active compounds read low 0.999 | S. cerevisiae deletion strains, locus YMR129W, active compounds read low 0.997 | S. cerevisiae deletion strains, locus YMR205C, strain PFK2, active compounds read low 1.02 | S. cerevisiae deletion strains, locus YMR223W, strain ubp8, active compounds read low 0.985 | S. cerevisiae deletion strains, locus YMR231W, strain pep5, active compounds read low 0.989 | S. cerevisiae deletion strains, locus YMR307W, strain GAS1, active compounds read low 1 | S. cerevisiae deletion strains, locus YNL067W, strain RPL9B, active compounds read low 0.995 | S. cerevisiae deletion strains, locus YNL071W, strain lat1, active compounds read low 1.01 | S. cerevisiae deletion strains, locus YNL153C, strain GIM3, active compounds read low 0.989 | S. cerevisiae deletion strains, locus YNL209W, strain ssb2, active compounds read low 1 | S. cerevisiae deletion strains, locus YNL233W, strain BNI4, active compounds read low 1.03 | S. cerevisiae deletion strains, locus YNL248C, strain rpa49, active compounds read low 1.01 | S. cerevisiae deletion strains, locus YNL250W, strain rad50, active compounds read low 1.02 | S. cerevisiae deletion strains, locus YNL271C, strain bni1, active compounds read low 0.999 | S. cerevisiae deletion strains, locus YNL298W, strain CLA4, active compounds read low 1.01 | S. cerevisiae deletion strains, locus YNL307C, strain MCK1, active compounds read low 1.03 | S. cerevisiae deletion strains, locus YNL322C, strain KRE1 (second series), active compounds read low 1.01 | S. cerevisiae deletion strains, locus YNL322C, strain KRE1, active compounds read low 1.01 | S. cerevisiae deletion strains, locus YNR049C, strain mso1, active compounds read low 1.02 | S. cerevisiae deletion strains, locus YNR052C, strain pop2, active compounds read low 1.01 | S. cerevisiae deletion strains, locus YOL012C, strain htz1 1.47 | S. cerevisiae deletion strains, locus YOL147C, strain pex11, active compounds read low 1.02 | S. cerevisiae deletion strains, locus YOR001W, strain rrp6, active compounds read low 1.02 | S. cerevisiae deletion strains, locus YOR061W, strain CKA2, active compounds read low 1.01 | S. cerevisiae deletion strains, locus YOR069W, strain VPS5, active compounds read low 1.01 | S. cerevisiae deletion strains, locus YOR070C, strain gyp1, active compounds read low 1 | S. cerevisiae deletion strains, locus YOR080W, strain dia2, active compounds read low 0.999 | S. cerevisiae deletion strains, locus YOR083W, strain WHI5, active compounds read low 1 | S. cerevisiae deletion strains, locus YOR106W, strain vam3, active compounds read low 1.02 | S. cerevisiae deletion strains, locus YOR136W, strain idh2, active compounds read low 1.05 | S. cerevisiae deletion strains, locus YOR144C, strain elg1, active compounds read low 1.02 | S. cerevisiae deletion strains, locus YOR184W, strain ser1, active compounds read low 1.01 | S. cerevisiae deletion strains, locus YOR265W, strain rbl2, active compounds read low 1 | S. cerevisiae deletion strains, locus YOR270C, strain vph1, active compounds read low 1.02 | S. cerevisiae deletion strains, locus YOR290C, strain snf2, active compounds read low 1.02 | S. cerevisiae deletion strains, locus YOR316C, strain cot1, active compounds read low 1.02 | S. cerevisiae deletion strains, locus YPL051W, strain arl3, active compounds read low 0.995 | S. cerevisiae deletion strains, locus YPL078C, strain atp4, active compounds read low 1 | S. cerevisiae deletion strains, locus YPL106C, strain sse1, active compounds read low 1.02 | S. cerevisiae deletion strains, locus YPL240C, strain hsp82, active compounds read low 1 | S. cerevisiae deletion strains, locus YPR119W, strain clb2, active compounds read low 1.01 | S. cerevisiae deletion strains, locus YPR141C, strain kar3, active compounds read low 1.01 | S. cerevisiae deletion strains, locus YPR163C, strain tif3, active compounds read low 1.02 | S. cerevisiae deletion strains, locus YPR167C, strain met16, active compounds read low 1.02 | S. cerevisiae deletion strains, strain wtn01, active compounds read low 1.05 | S. cerevisiae strains, strain wild type, active compounds read low 1.01
